Reference: PubChem BioAssay
Values joined by “and” are separate entries in the source; they are usually repeats but may differ in a detail not shown here. Equal values may be shown once. Active and inactive are the calls of the source.

Key:
[1] = biological target: Albumin (Bos taurus) (UniProt P02769); test: compounds binding labelled BSA control protein – biochemical, small-molecule microarray, Alexa647 label, 635/667 nm fluorescence, artefact control for SMM control protein annotation, profiling panel (AID 1118); details: BSA-A647 binding, fluorescence 635 nm, higher = more signal;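 also: score merges 667 nm emission intensity and signal-to-noise per printed compound spot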
Sequence of Albumin (Bos taurus) (P02769 whole entry, looked up): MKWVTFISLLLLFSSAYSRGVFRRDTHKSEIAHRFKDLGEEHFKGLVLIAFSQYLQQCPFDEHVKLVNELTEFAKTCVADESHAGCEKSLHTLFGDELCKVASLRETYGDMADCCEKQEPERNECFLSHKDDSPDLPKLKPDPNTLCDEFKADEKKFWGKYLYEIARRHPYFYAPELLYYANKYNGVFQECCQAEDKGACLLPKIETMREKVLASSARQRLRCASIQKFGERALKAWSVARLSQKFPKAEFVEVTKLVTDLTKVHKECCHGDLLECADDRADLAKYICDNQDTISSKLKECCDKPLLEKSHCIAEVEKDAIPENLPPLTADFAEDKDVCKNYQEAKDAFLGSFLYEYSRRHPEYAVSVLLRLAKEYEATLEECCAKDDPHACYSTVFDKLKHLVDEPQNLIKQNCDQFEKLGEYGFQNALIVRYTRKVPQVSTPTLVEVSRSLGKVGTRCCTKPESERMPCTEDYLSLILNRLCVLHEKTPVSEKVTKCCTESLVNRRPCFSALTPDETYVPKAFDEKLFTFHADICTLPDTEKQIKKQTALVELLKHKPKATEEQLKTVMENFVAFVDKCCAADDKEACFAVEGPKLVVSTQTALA

[2] = probe aXIP binding to arrayed compounds – biochemical, NeuroSMM set, 635/667 nm fluorescence, primary screen (AID 1119); details: small-molecule microarray, higher = more signal, called active from +8 up or from −8 down;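 also: probe is the protein aXip251-270 applied at 1 µg/mL to compound-printed slides; binding of probe to printed compounds measured as 667 nm fluorescence plus signal to noise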
[3] = probe aNOTCH3 binding on compound microarray – biochemical, small-molecule microarray, 635/667 nm fluorescence, primary screen (AID 1120); details: higher = more signal;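 also: probe is a biotin-tagged antibody raised against NOTCH3 rather than NOTCH3 protein; score merges spot fluorescence near 667 nm with spot signal to noise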
[4] = probe aNOTCH2 binding on compound microarray – biochemical, small-molecule microarray, 635/667 nm fluorescence, primary screen (AID 1121); details: higher = more signal;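 also: score merges feature fluorescence read at 667 nm with its signal to noise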
[5] = biological target: Carbonic anhydrase 2 (Homo sapiens) (UniProt P00918); test: compounds binding carbonic anhydrase 2 – biochemical, small-molecule microarray, Alexa647-labelled CAII, profiling panel (AID 1122); details: CAII-A647 binding fluorescence, higher = more signal
[6] = COS7 lysate on small-molecule microarray, probe aHis, 635 nm (AID 1123); details: COS7 cell lysate, fluorescence, higher = more signal;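 also: z-score combines 667nm fluorescence intensity with signal-to-noise per printed compound spot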
[7] = probe aLAP1 signal on lysate-treated microarray – cell lysate, small-molecule microarray, COS7 lysate, primary screen (AID 1124); details: probe aLAP1, fluorescence, higher = more signal;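 also: lysate comes from COS7 cells expressing LAP1 and is applied at 0.3 µg/mL; score merges spot fluorescence near 667 nm with signal-to-noise over triplicate slides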
[8] = system: Sam68 (KHDRBS1); test: compounds binding KHDRBS1 protein – biochemical, small-molecule microarray, 635 nm fluorescence, primary screen (AID 1125); details: higher = more signal;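 also: score merges 667 nm channel intensity with signal to noise over triplicate slides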
[9] = system: Chordin-like protein 2 (CHRDL2); test: compounds binding chordin-like 2 – biochemical, small-molecule microarray, 635 nm fluorescence, primary screen (AID 1126); details: fluorescence 635 nm, higher = more signal;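 also: printed compound slides probed with Chrdl2 protein at 4 µg/mL for 1 h at 4 C; score merges 667 nm emission intensity with signal to noise over three replicate slides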
[10] = biological target: Concanavalin-A (Canavalia ensiformis) (UniProt P02866); test: compounds binding concanavalin A lectin – biochemical, small-molecule microarray, Alexa647 label, 635 nm, artefact control for SMM control protein annotation, primary screen (AID 1127); details: ConA-A647 binding fluorescence, higher = more signal;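 also: z combines 667 nm emission intensity with signal-to-noise across three replicate slides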
Sequence of Concanavalin-A (Canavalia ensiformis) (P02866 whole entry, looked up): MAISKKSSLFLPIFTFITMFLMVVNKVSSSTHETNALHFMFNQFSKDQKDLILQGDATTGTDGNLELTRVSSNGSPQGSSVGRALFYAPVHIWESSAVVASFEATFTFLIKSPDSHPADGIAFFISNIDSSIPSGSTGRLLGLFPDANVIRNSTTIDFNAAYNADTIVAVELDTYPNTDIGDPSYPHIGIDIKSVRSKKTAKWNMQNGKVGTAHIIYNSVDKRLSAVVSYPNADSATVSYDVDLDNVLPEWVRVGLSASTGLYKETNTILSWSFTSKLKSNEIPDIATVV

[11] = compounds binding Alexa647 anti-His antibody – biochemical, small-molecule microarray, 635 nm fluorescence, artefact control for SMM control protein annotation, primary screen (AID 1128); details: higher = more signal;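 also: score merges feature fluorescence with signal-to-noise for each printed compound spot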
[12] = system: Human papillomavirus type 1a E7 protein (residues 1-88); test: HPV1a E7 small-molecule binders, primary screen, biochemical, small-molecule microarray, residues 1-88, 635 nm (AID 1129); details: small-molecule microarray binding, fluorescence 635 nm; higher = more signal
[13] = biological target: Focal adhesion kinase 1 (Homo sapiens) (UniProt Q05397); test: PTK2 protein binding on printed compound slides – biochemical, small-molecule microarray, 635/667 nm fluorescence, BSA, DTT, primary screen (AID 1130); details: 635 nm fluorescence, higher = more signal;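 also: composite of spot emission at 667 nm and signal to noise over triplicate slides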
Sequence of Focal adhesion kinase 1 (Homo sapiens) (Q05397 whole entry, looked up): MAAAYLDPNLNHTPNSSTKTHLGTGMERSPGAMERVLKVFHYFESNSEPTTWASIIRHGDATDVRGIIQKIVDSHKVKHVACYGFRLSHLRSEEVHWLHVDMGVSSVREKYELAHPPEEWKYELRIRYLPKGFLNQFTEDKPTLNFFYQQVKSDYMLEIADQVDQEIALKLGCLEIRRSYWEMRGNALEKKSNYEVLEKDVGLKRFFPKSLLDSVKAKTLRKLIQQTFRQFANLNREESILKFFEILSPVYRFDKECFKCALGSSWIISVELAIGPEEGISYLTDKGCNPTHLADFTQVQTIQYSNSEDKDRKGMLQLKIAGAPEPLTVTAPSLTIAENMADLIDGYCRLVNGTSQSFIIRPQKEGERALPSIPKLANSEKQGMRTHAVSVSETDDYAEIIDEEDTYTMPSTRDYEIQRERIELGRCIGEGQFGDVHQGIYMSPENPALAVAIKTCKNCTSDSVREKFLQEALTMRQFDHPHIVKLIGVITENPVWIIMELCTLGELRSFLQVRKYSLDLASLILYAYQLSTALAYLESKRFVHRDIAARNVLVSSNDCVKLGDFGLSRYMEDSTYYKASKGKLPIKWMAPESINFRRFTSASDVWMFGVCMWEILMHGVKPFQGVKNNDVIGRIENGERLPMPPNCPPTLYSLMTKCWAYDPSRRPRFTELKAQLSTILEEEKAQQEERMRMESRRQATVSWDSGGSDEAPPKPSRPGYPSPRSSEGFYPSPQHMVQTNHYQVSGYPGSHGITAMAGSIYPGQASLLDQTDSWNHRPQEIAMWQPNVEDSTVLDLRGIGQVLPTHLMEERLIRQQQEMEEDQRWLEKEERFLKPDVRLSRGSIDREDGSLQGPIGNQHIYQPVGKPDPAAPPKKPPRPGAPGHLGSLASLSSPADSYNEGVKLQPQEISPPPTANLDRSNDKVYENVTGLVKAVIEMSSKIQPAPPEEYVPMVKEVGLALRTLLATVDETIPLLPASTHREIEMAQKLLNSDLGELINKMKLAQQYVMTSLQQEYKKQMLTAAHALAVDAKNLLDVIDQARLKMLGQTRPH

[14] = system: Fibrinogen (Alexa647-labelled); test: Alexa647-fibrinogen binding to printed small molecules – biochemical, small-molecule microarray, 635/667 nm fluorescence, artefact control for SMM control-protein annotation, profiling panel (AID 1131); details: fibrinogen-A647 binding fluorescence, higher = more signal;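 also: z-score merges 667 nm fluorescence with per-spot signal-to-noise over triplicate slides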
[15] = biological target: Follistatin (Homo sapiens) (UniProt P19883); test: FST protein binding to printed compounds – biochemical, small-molecule microarray, 635/667 nm fluorescence, primary screen (AID 1132); details: 635 nm fluorescence, higher = more signal
Sequence of Follistatin (Homo sapiens) (P19883 whole entry, looked up): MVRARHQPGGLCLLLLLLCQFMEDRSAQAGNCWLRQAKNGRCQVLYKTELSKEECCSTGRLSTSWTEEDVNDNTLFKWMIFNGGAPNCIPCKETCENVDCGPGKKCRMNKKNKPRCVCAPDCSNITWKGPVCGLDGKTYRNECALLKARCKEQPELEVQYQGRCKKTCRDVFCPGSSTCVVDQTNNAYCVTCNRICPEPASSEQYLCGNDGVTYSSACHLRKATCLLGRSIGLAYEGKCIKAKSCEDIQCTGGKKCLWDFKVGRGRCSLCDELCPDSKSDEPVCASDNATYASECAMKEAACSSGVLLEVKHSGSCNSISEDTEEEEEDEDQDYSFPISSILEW

[16] = biological target: Fibroblast growth factor 2 (Homo sapiens) (UniProt P09038); test: basic fibroblast growth factor binding to printed compounds – biochemical, small-molecule microarray, 635/667 nm fluorescence, primary screen (AID 1133); details: FGF2, fluorescence 635/667, higher = more signal
Sequence of Fibroblast growth factor 2 (Homo sapiens) (P09038 whole entry, looked up): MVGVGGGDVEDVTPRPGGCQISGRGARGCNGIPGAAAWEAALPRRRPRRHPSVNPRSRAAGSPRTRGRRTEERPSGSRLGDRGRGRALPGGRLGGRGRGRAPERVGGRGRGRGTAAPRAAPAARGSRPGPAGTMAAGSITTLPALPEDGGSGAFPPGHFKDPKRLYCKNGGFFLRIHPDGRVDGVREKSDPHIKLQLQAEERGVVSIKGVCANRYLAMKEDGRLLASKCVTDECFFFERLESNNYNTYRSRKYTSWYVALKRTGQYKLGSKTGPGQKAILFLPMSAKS

[17] = JC-1 mitochondrial potential readout, lung cancer cells – cell-based, A549, JC-1 fluorescence, basal, 24 h, 100 nL, profiling panel (AID 1138); details: higher = more signal;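 also: A549 lung adenocarcinoma cells under basal conditions with no added stimulus; test concentration not given here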
[18] = system: Lefty1; test: Lefty1 protein binding to printed compounds – biochemical, small-molecule microarray, 635/667 nm fluorescence, primary screen (AID 1139); details: fluorescence 635/667, higher = more signal
[19] = system: wheat germ agglutinin (Triticum aestivum), Alexa647-labelled; test: Alexa647-WGA lectin binding to printed small molecules – biochemical, small-molecule microarray, 635/667 nm fluorescence, artefact control for SMM control-protein annotation, profiling panel (AID 1140); details: WGA-A647 binding, 635 nm fluorescence, higher = more signal;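 also: score merges 667 nm feature emission with signal to noise over triplicate slides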
[20] = biological target: Luciferin 4-monooxygenase (Photinus pyralis) (UniProt P08659); test: inhibition of purified Photinus pyralis luciferase – biochemical, luminescence, purified enzyme, 2006 set, primary screen (AID 1141); details: purified firefly luciferase, SteadyGlo luminescence, 30 min; higher = more signal, called active from +8 up or from −8 down;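 also: cell-free assay with purified firefly luciferase at 100 ng per well in PBS; test concentration not given here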
Sequence of Luciferin 4-monooxygenase (Photinus pyralis) (P08659 whole entry, looked up): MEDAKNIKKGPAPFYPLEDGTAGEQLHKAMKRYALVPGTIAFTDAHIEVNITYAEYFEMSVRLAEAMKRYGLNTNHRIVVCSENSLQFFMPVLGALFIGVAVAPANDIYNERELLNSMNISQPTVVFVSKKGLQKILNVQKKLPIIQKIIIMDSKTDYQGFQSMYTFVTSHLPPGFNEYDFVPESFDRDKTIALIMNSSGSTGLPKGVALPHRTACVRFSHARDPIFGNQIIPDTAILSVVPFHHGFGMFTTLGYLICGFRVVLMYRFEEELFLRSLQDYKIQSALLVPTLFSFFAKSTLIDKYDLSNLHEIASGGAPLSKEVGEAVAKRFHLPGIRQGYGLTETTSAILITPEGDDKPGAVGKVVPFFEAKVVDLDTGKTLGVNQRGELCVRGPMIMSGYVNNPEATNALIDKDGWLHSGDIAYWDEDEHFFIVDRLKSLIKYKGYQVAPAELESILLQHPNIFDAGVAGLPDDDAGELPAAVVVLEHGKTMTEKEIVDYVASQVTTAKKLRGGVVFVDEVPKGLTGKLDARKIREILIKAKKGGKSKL

SMILES	composite z-score [1]	composite Z-score [2]	composite z-score [3]	composite z-score [4]	composite z-score [5]	composite z-score [6]	composite z-score [7]	composite z-score [8]	composite z-score [9]	composite z-score [10]	composite z-score [11]	composite z-score [12]	composite z-score [13]	composite z-score [14]	composite z-score [15]	composite z-score [16]	z-score [17]	composite z-score [18]	composite z-score [19]	z-score [20]
C[N+](C)(C)CCCCNC(=O)[C@@H]1C[C@@H]2C(=O)N[C@@H](CCCC[N+](C)(C)C)C(=O)N2[C@@H]1c1cccc(OCCO)c1	-0.916 and -0.121	0.104 (inactive) and 2 (inactive)	0.197 and 0.129	-0.0066 and -0.0861	0.389 and 0.799	1.19 and 2.25	0.0458 and 1.65	1.31 and 0.767	1.56 and 1.47	1.13 and 0.657	2.73 and 2.55	0.905 and -0.426	-0.791 and -0.306	-0.355 and 0.553	1.54 and 1.48	1.94 and 1.9	0.725 and 1.07	1.73 and 1.55	0.284 and 0.68	-1.56 (inactive) and -1.48 (inactive)
C=CCN(C(=O)C(c1cccs1)N(C(=O)/C=C\C(=O)O)C(C)(C)CO)C(C)(C)C (stereo not given)	0.649 and 0.333	-1.12 (inactive) and 0.108 (inactive)	-0.289 and -0.358	-0.172 and -0.0728	0.786 and 0.805	0.414 and 0.831	-0.68 and 0.64	0.0206 and -0.225	-1.43 and -1.27	-0.625 and -0.54	-0.119 and 1.08	0.0785 and -0.562	-0.033 and 0.193	-0.654 and 0.99	-0.493 and -1.32	-0.454 and -0.588	1.12 and 0.815	-1.35 and -1.25	-0.452 and -0.231	-1.45 (inactive) and -0.975 (inactive)
C=CCN(C(=O)C1N(CCOCCO)C(=O)C2C(C(=O)O)C3C=CC21O3)C(C)(C)C (stereo not given)	0.106 and -0.502	0.519 (inactive) and -0.158 (inactive)	-0.465 and -0.469	-0.116 and -0.153	-0.115 and -0.524	-0.717 and -1.47	-0.882 and -0.478	-1.29 and -0.941	-3.33 and -1.51	-0.455 and -0.884	-0.673 and -0.976	-1.66 and -0.815	-0.324 and -0.708	-4.25 and -0.473	-2.09 and -1.58	-1.27 and -2.81	-0.147 and -0.774	-1.43 and -1.07	-0.511 and -0.0854	-0.352 (inactive) and 0.274 (inactive)
Cc1cc2c(nc1C)CCCN2CC(O)CN1CCCc2nc(-c3ccc(Br)cc3)ccc21 (stereo not given)	-0.473 and 0.163	2.2 (inactive) and 4.49 (inactive)	0.569 and 0.969	0.174 and 0.519	0.492 and 0.401	0.531 and 1.25	0.741 and 0.489	1.29	0.955 and 1.08	0.975 and 1.03	1.48 and 2.06	1.15 and 1.16	1.08 and 1.26	0.887 and 0.695	1.27 and 1.29	0.953 and 0.871	-0.118 and 1.8	1.34 and 0.844	1.15 and 1.36	-0.104 (inactive) and -0.176 (inactive)
C[C@@H]1CC[C@H]2C(=O)N3[C@@H](CC[C@@H](C)[C@@H]3c3ccc(-c4ccco4)cc3)C(=O)N2[C@H]1c1ccc(-c2ccco2)cc1	0.346 and -0.391	0.705 (inactive) and 1.24 (inactive)	0.116 and 0.385	0.0079 and 0.0312	0.688 and 0.645	1.12 and 0.0336	0.412 and -0.258	1.3 and 1.1	1.05 and 1.57	1.11 and 1.16	2.61 and 1.86	1.22 and 0.674	1.68 and -0.333	1.01 and 0.912	1.35 and 1.45	0.882 and 1.36	-0.764 and -0.575	1.24 and 1.32	1.22 and 1.11	-2.93 (inactive) and -6.15 (inactive)
CC(C)=NO[C@@H](C)c1cc(-c2c(C)cc(C)cc2C)no1	0.0075	0.454 (inactive)	-0.181	-0.181	-0.223	-0.177	0.214	-0.228	0.227	0.154	1.01	-0.705	0.0218	-0.268	0.0215	0.0248	-0.114	0.0782	-0.418	0.389 (inactive)
